D1 antagonist – Antagonist of Human D 1 Dopamine Receptor: qHTS; HEK293 TREx D1 cells, calcium flux, dopamine EC80; hits give low values; activity change, negative = inhibition, % at 10 µM; 360,000 tested, 3.2% active; in the data active = activity change below about -30%; also: % is scaled to controls: 0 for no effect and ±100 for the full control effect
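Tetracycline-induced HEK293 T-REx cells with force-coupled D1 receptor were loaded with a no-wash calcium dye. Compound was added after a 10 s baseline and read kinetically for 180 s; EC80 dopamine was then added and calcium flux followed another 180 s.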
D3 ag – qHTS of D3 Dopamine Receptor Agonist: qHTS; D(3) dopamine receptor (Homo sapiens), P35462; 410,000 tested, 0.58% active; max activation, %; D3R DiscoveRx beta-arrestin cells, luminescence, 90 min; AID 652048, 2013; in the data active = max activation above about 30%; also: 0% is about no effect
Target sequence (P35462 whole entry, looked up): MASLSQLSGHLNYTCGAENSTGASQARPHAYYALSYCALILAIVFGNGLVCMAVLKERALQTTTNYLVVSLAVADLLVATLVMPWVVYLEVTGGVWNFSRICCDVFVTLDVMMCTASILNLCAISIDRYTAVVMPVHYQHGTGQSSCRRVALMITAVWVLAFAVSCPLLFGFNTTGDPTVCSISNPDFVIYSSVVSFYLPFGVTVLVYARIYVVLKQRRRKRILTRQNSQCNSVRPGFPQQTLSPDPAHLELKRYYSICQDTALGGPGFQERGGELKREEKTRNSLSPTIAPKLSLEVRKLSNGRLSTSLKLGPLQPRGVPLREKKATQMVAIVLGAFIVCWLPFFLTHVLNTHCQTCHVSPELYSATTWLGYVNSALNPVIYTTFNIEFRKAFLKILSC
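Agonist mode: compounds and dopamine controls were applied to plated cells for 90 min at 37 degrees C after an overnight attachment at 1500 cells/well. Luminescent read-out followed 30 - 60 minutes at room temperature with DiscoveRx detection reagent.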
D1 potentiator – Potentiators of Human D1 Dopamine Receptor: qHTS. D(1A) dopamine receptor (Homo sapiens), P21728. potentiation, % at 10 µM. HEK293 TREx D1 cells, calcium flux, dopamine EC20 potentiation. 360,000 tested, 0.036% active; in the data active = potentiation above about 30%; also: 0% is about no effect
D1 ag – Allosteric Agonists of the Human D1 Dopamine Receptor: qHTS; D(1A) dopamine receptor (Homo sapiens), P21728; HEK293 T-REx D1 cells, calcium flux, agonist mode; activation, % at 2 µM; 360,000 tested, 1% active; in the data active = activation above about 30%; also: 0% is about no effect
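Agonism was scored from calcium flux recorded over 180 s (1 read/s) after pintool compound addition, following a 10-cycle baseline. Cells were inducible force-coupled HEK293 TREx D1, plated overnight at 30 C and loaded with no-wash calcium dye.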
D3 antag – qHTS of D3 Dopamine Receptor Antagonist: qHTS; D3R cells, DiscoveRx beta-arrestin luminescence, antagonist mode; hits give low values; max response, negative = inhibition, %; 360,000 tested, 2.5% active; AID 652054, 2013; in the data active = max response below about -50%; inconclusive = no clear call, values can overlap the other calls; also: % is scaled to controls: 0 for no effect and ±100 for the full control effect
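Cells plated overnight at 1500 cells/well, then exposed to library compounds with dopamine controls for 90 minutes at 37 degrees C. DiscoveRx reagent added for 30–60 minutes at room temperature; luminescence read, quantitative HTS format.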
* hit, by the source's call; ? = inconclusive; / = not tested or not shown. Most compounds without a hit are left out; they make up all but 6% or so of the library.

SMILES	D1 antagonist	D3 ag	D1 potentiator	D1 ag	D3 antag
NS(=O)(=O)c1ccc(NC2=CC(=O)C(=O)c3ccccc32)cc1	-6	-7	-6	1	-53*
Cc1cc(S(=O)(=O)NCc2ccc(N3CCN(C)CC3)cc2)c(C)s1	-3	-11	-4	10	-63*
CN(CCNC(=O)CCCOc1cc(=O)n(C)c2ccccc12)Cc1ccccc1	-6	-16	-2	-1	-93*
CCCOc1ccccc1C(=O)Nc1ccc(-c2nc3ccc(C)cc3s2)cc1	12	-9	-3	0	/
COc1ccc(NC(=O)CC2SC(=NCC3CCCO3)NC2=O)cc1 (centres undefined)	-47*	-1	-11	3	-9
CCc1ccccc1NC(=O)Cn1c(=O)n(CCc2ccccc2)c(=O)c2sc3ccccc3c21	6	-19	1	-1	/
CN(C)CCCNc1oc(-c2ccccc2Cl)nc1S(=O)(=O)c1ccccc1	12	-21	4	14	-72*
O=C(Nc1cccc(Cl)c1)OCCN1CCN(Cc2ccccc2)CCC1=O	-8	34*	-7	14	-17
OCCC1CN(Cc2ccc(F)cc2Cl)CCN1CCc1ccccc1 (centres undefined)	6	-18	-4	6	-99*
Cc1oc2ncn(CC(C)C)c(=O)c2c1C(=O)NCCCN1CCC(C)CC1	11	-16	-3	0	/
CCOC(=O)N1CCC2(CC1)C(C#N)=C(N)Oc1n[nH]c(CSc3ccc(C)cc3)c12	-39*	-1	-2	2	-9
CN(CC(=O)Nc1cccc(F)c1)C(=O)c1ccc2c(=O)n3c(nc2c1)CCC3	-13	2	-3	1	9
CC(C)(C)c1ccc(C(=O)NCCc2csc3nc(-c4ccccc4F)nn23)cc1	-4	3	-1	1	/
N=c1c2c(-c3ccccc3)c(-c3ccccc3)n(Cc3ccccc3)c2ncn1CCO	56	-1	46*	218*	15
CCOC(=O)Cc1csc(NC(=O)CSc2ncnc3c2cnn3-c2ccccc2Cl)n1	-78*	2	-6	11	-13
Cc1nn(C)c(C)c1NC(=O)COc1ccc(Cl)cc1	-34*	1	1	14	-1
Cc1cc(C)c2c(C)nn(-c3ccccc3)c2n1	1	1	4	37*	3
Cc1nc(C)c(C(=O)NCc2ccc(Cl)cc2)o1	-61*	-13	-1	4	?
CC(=O)c1ccc(NS(=O)(=O)c2ccc3c(c2)CCC(=O)N3)cc1	-16	-2	0	4	0
Cc1ccc(CNC(=O)c2nc(S(=O)(=O)Cc3ccc(C)cc3)ncc2Cl)cc1	-26	-19	-2	1	/
Cc1ccccc1Nc1c(-c2cccc(N(C)C)c2)nc2ccc(Br)cn12	-12	-9	2	-1	/
CC(=O)c1ccc(O)c(CSc2nncn2C)c1	-32*	1	-11	7	8
CC(C)=CCC[C@H](C)C[C@@H]1Cc2[nH]c(=S)[nH]c(=O)c2[C@@H](c2ccc(F)cc2)O1	/	-3	/	/	-55*
CC(C)CC(NC(=O)C1CCC(C)CC1)C(=O)NCc1cccnc1 (centres undefined)	2	-3	-8	1	3
Cc1ccccc1-c1noc(-c2ccc(N3CCN(C)CC3)c([N+](=O)[O-])c2)n1	-2	-11	-2	2	/
SMILES	D1 antagonist	D3 ag	D1 potentiator	D1 ag	D3 antag
O=C(NNC(=O)c1sc2cccc(Cl)c2c1Cl)NC1CCCCC1	6	-18	-5	2	-74*
Nc1nonc1C(=O)NCCNCc1ccccc1	-47*	-13	2	4	0
CC(=O)NS(=O)(=O)c1ccc(N=NN2CCCCCC2)cc1	0	-5	5	-1	9
COc1cc2cc(CNc3ccccc3)c(=O)n(CC(=O)Nc3cc(C)cc(C)c3)c2cc1OC	15	-10	-1	16	/
COc1ccc2c3c([nH]c2c1)[C@H]1C[C@H]2[C@H](C[C@@H](O)[C@H](OC)[C@H]2C(=O)O)CN1CC3	-3	2	-2	-1	-2
COc1cc(/C=N/NC(=O)C23CC4CC(CC(C4)C2)C3)cc(Br)c1O	22	-29	-4	1	?

High-throughput results from PubChem BioAssay.
